# Measured values reported in PubChem BioAssay (NCATS).
# Values joined by “and” are separate entries in the source; they are usually repeats but may differ in a detail not shown here. Identical values can stand only once. Values without a mark were called inactive. Results filed as inconclusive are left out. Active and inactive are the calls of the source. Unless noted, calls follow the shape of the dose curve; as a rule, active = well fitted curve in the direction sought with a large enough effect; inconclusive = small, poorly fitted or top-dose-only effect, or another doubt; inactive = no such curve, though single readings can be large; an effect the other way counts as inactive or inconclusive.
# Key:
# [1] = Cell Viability - BJ (AID 421; calls by dose curve;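 also: potency is read from the fitted curve at half-maximal effect; cells exposed to compound for 40 hours at 37 °C before readout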); conditions: BJ fibroblast viability, qHTS
# How it was run: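 Luminescent ATP signal (CellTiter-Glo, 20 min at room temperature) served as the read-out of viable BJ cells after 40 hours of compound treatment. Responses were scaled between DMSO and 100 uM tamoxifen, and AC50 values were obtained by Hill modeling.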
# [2] = Cell Viability - Jurkat (AID 426;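 active = dose-dependent loss of cell ATP signal giving a full or clear fitted curve, ranked by lower potency value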;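 also: potency is read from the fitted curve at half-maximal effect; cells exposed to compound for 40 hours at 37 °C before ATP read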); conditions: qHTS
# How it was run: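 Cytotoxicity taken as drop in cellular ATP (CellTiter-Glo luminescence, 20 min room temperature) after 40 hr, 37C treatment of 5000 Jurkat Clone E6-1 cells per well; concentration-response fitted with Hill equation for AC50.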
# [3] = Cell Viability - Hek293 (AID 427;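 active = compounds whose dose-response curve shows a full or clear partial loss of cell viability, called from curve shape rather than a numeric limit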;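 also: potency is read from the fitted curve at half-maximal effect; cells exposed to compound for 40 hours at 37 °C before reading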); conditions: qHTS
# How it was run: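 Luminescent ATP read-out (CellTiter-Glo, 20 min RT) after 40 hr compound exposure at 37 °C in complete medium. Signal normalized to DMSO (basal) and 100 uM tamoxifen (100% inhibition); concentration-response fitted with the standard Hill equation to give AC50.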
# [4] = Cell Viability - HepG2 (AID 433; calls by dose curve;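 also: potency is read from the fitted curve at half-maximal effect; potency for ATP loss meaning cytotoxicity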); conditions: qHTS
# How it was run: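 Cytotoxicity read as ATP loss (CellTiter-Glo luminescence) after 40 hr compound exposure of HepG2, 1500 cells/well, 37 °C. AC50 by Hill equation; 0% set by DMSO, 100% inhibition by 100 uM tamoxifen.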
# [5] = Cell Viability - MRC5 (AID 434; calls by dose curve;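 also: potency is read from the fitted curve at half-maximal effect; cells exposed to compound for 40 hours at 37 °C; potency reflects cytotoxicity seen as loss of intracellular ATP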); conditions: MRC5 lung fibroblast viability, qHTS
# How it was run: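 ATP luminescence read-out (CellTiter-Glo, 20 min RT) after 40 hr, 37 °C compound exposure of 1500 MRC5 cells/well. Data normalized to DMSO (basal) and 100 uM tamoxifen (100% inhibition); AC50 from standard Hill equation.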
# [6] = Cell Viability - SK-N-SH (AID 435; calls by dose curve; also: potency is read from the fitted curve at half-maximal effect); conditions: SK-N-SH neuroblastoma cell viability qHTS
# How it was run: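 qHTS cytotoxicity: CellTiter-Glo ATP luminescence after 40 h compound exposure of human neuroblastoma SK-N-SH cells at 37 °C. AC50 derived by Hill-equation fitting, with DMSO as basal and 100 uM tamoxifen as full inhibition.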
# [7] = Cell Viability - N2a (AID 540); conditions: N2a mouse neuroblastoma cell viability; activity change, negative = cytotoxicity: at 92.2 µM (top of the series); also: nearly all actives have a fitted effect of over 45% in size; also: potency is read from the fitted curve at half-maximal effect;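 as to activity change, negative = cytotoxicity: plate controls were DMSO alone for no effect and tamoxifen control for full effect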
# How it was run: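 CellTiter-Glo ATP luminescence, read 20 min after reagent at room temperature, reported viability following 40 h compound treatment at 37 °C. N2a mouse neuroblastoma cells seeded 1500/well; Hill equation gave AC50.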
# [8] = Cell Viability - NIH 3T3 (AID 541); conditions: NIH 3T3 cell viability, qHTS; activity change, negative = cytotoxicity: at 92.2 µM (top of the series); also: nearly all actives have a fitted effect of over 25% in size; also: potency is read from the fitted curve at half-maximal effect;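 as to activity change, negative = cytotoxicity: plate controls were DMSO alone for no effect and tamoxifen positive control for full effect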
# How it was run: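 Intracellular ATP (CellTiter-Glo luminescence, 20 min at room temperature) measured after 40 hr compound exposure at 37 °C of 1000 NIH 3T3 mouse fibroblasts/well in complete medium; AC50 derived by Hill-equation modelling of qHTS concentration-response curves.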
# [9] = Cell Viability - HUV-EC-C (AID 542); conditions: HUV-EC-C endothelial cell viability, qHTS; series mostly up to 92.2 µM; also: nearly all actives have a fitted effect of over 35% in size; also: potency is read from the fitted curve at half-maximal effect; as to activity change, negative = cytotoxicity: % is scaled to controls: 0 for no effect and ±100 for the full control effect
# How it was run: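 CellTiter-Glo luminescence measured ATP loss in HUV-EC-C cells (1000/well) after 40 hr compound exposure at 37 °C, in complete culture medium. Concentration-response data were Hill-fitted to give AC50.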
# [10] = Cell Viability - H-4-II-E (AID 543); conditions: H-4-II-E rat hepatoma viability; series mostly up to 92.2 µM; also: nearly all actives have a fitted effect of over 35% in size; also: potency is read from the fitted curve at half-maximal effect
# How it was run: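 CellTiter-Glo luminescence (intracellular ATP) measured after 40 h compound exposure at 37 °C in H-4-II-E rat hepatoma cells seeded at 1500/well. Values are AC50s fitted with the standard Hill equation.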
# [11] = Cell Viability - SH-SY5Y (AID 544); conditions: SH-SY5Y neuroblastoma cell viability; series mostly up to 92.2 µM; also: nearly all actives have a fitted effect of over 55% in size; also: potency is read from the fitted curve at half-maximal effect
# How it was run: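 Cytotoxicity measured via ATP-dependent luciferase luminescence (CellTiter-Glo) following 40 h, 37 °C exposure of 1500 SH-SY5Y cells per well. Concentration-response data were fitted with the standard Hill equation to give AC50.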
# [12] = Cell Viability - Renal Proximal Tubule (AID 545); conditions: renal proximal tubule cells viability; activity change, negative = cytotoxicity: at 91.7 µM (top of the series); also: nearly all actives have a fitted effect of over 40% in size; also: potency is read from the fitted curve at half-maximal effect;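 as to activity change, negative = cytotoxicity: 0% = DMSO only and -100% = 100 µM tamoxifen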
# How it was run: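 Viability taken as intracellular ATP (CellTiter-Glo luminescence) after 40 hr, 37 °C compound treatment of primary proximal tubule cells from rat kidney, 1000 cells/well; Hill-equation fits of qHTS concentration-response data gave AC50.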
# [13] = target: Mitogen-activated protein kinase 10 (Mus musculus) (UniProt Q61831); assay: JNK3 AlphaScreen Assay (AID 530; active = well fitted curve in either direction with a large enough effect, not every such curve was filed as active;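 also: kinase came from lysate of stimulated human HepG2 cells; signal reports phosphorylation of biotinylated GST-cJun 1-79 at Ser73 with 10 µM ATP; % is scaled to controls: 0 for no effect and ±100 for the full control effect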); conditions: JNK3 lysate, c-Jun phosphorylation; series mostly up to 57.1 µM
# How it was run: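 Activity was read by AlphaScreen after JNK3-containing HepG2 lysate (cytokine pre-activated) phosphorylated biotinylated GST-cJun with 10 uM ATP at room temperature. Phospho-Ser73 cJun antibody with Protein-A acceptor beads provided detection.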
# [14] = target: Cytochrome P450 1A2 (Homo sapiens) (UniProt P05177); assay: p450-cyp1a2 (AID 410; calls by dose curve; also: potency is read from the fitted curve at half-maximal effect); conditions: recombinant CYP1A2, luciferin-ME demethylation, luminescence; series mostly up to 57 µM
# Chain of Cytochrome P450 1A2 (Homo sapiens) (P05177 whole entry, looked up): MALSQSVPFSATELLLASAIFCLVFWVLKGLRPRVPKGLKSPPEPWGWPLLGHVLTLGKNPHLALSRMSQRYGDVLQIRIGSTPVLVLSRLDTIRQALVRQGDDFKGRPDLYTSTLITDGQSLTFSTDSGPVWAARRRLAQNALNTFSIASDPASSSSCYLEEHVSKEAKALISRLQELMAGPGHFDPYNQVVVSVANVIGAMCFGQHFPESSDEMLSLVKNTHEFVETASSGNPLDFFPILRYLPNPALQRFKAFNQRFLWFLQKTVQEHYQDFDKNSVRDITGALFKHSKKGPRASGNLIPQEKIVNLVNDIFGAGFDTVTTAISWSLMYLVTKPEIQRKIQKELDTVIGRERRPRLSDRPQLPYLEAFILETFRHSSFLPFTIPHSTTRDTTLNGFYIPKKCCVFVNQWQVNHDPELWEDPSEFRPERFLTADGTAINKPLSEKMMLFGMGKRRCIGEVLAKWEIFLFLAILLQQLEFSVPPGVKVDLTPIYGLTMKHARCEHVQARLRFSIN
# How it was run: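 Luminescent demethylation readout: Luciferin-ME (100uM, equal to Km) turned over by 20nM CYP1A2 for 60 min at room temperature after NADPH regeneration addition, following 10 min compound preincubation. Normalization used 57 uM furafylline as full inhibition.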
# [15] = NFAT Signaling Pathway (AID 444; active = well fitted curve in either direction with a large enough effect, not every such curve was filed as active;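 also: carbachol stimulus at about its EC50 of 1 µM final; % is scaled to controls: 0 for no effect and ±100 for the full control effect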); conditions: Jurkat NFAT-bla M1, carbachol, beta-lactamase ratio, 5 h; at 38 µM (top of the series) unless noted
# How it was run: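 Jurkat cells with NFAT-driven β-lactamase reporter and co-expressed M1 receptor, stimulated with carbachol (final 1 uM, ~EC50), compound titration, 5 h at 37 °C. CCF4 loaded 1 h at RT; 460/530 nm ratio gave %activity and AC50.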
# [16] = target: Glucocorticoid receptor (Homo sapiens) (UniProt P04150); assay: GR-GFP Redistribution (AID 450;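 active = compounds whose dose series gives a full or clear partial fitted curve of increased nuclear translocation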; also: potency is read from the fitted curve at half-maximal effect); conditions: U2OS GR-GFP nuclear translocation, laser cytometry, 2 h
# Chain of Glucocorticoid receptor (Homo sapiens) (P04150 whole entry, looked up, the tested form may be a part): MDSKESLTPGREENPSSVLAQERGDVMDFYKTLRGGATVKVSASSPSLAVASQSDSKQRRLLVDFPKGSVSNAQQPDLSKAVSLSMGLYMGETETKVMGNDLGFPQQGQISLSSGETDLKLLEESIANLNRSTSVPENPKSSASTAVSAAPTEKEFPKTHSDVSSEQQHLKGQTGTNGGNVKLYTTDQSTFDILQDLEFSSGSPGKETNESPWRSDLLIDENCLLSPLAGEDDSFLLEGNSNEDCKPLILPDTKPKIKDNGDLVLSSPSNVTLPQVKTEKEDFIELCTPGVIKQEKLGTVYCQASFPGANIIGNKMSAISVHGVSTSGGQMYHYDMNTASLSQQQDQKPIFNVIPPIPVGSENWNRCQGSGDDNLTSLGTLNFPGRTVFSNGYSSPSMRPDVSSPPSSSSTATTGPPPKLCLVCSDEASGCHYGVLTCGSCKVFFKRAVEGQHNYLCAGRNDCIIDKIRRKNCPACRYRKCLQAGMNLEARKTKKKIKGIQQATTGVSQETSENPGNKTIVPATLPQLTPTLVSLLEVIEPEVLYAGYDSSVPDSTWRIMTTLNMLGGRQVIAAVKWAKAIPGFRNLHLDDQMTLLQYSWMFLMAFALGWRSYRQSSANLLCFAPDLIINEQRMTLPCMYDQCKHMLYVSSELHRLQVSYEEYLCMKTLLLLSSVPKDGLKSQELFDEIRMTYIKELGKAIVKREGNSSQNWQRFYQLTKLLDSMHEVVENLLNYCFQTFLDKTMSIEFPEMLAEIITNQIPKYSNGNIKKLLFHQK
# [17] = target: Glucocorticoid receptor (Homo sapiens) (UniProt P04150); assay: GR-EFC Redistribution (AID 451; calls by dose curve; also: potency is read from the fitted curve at half-maximal effect); conditions: CHO-K1 GR-EFC translocation, beta-gal luminescence, 2 h
# How it was run: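 CHO-K1 cells expressing nuclear EA and GR-ED fragments of b-gal; compounds titrated up to 46 uM final, 2 h at 37 C. GR nuclear translocation read as complemented b-gal luminescence after 1 h RT detection.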
Structure (SMILES),Potency [1],Potency [2],Potency [3],Potency [4],Potency [5],Potency [6],Potency [7],Potency [8],Potency [9],Potency [10],Potency [11],Potency [12],outcome [13],Potency [14],"activity change, negative = inhibition [15] [%]",Potency [16] [µM],Potency [17] [µM]
CC(C)CCON=O,> 92 µM,> 92 µM,> 92 µM,> 92 µM,> 92 µM,> 92 µM,inactive,inactive,inactive,inactive,inactive,inactive,–,–,–,–,–
S=C=S,> 92 µM,> 92 µM,> 92 µM,> 92 µM,> 92 µM,> 92 µM,inactive,inactive,inactive,inactive,inactive,inactive,inactive,–,–,–,–
C=CCN=C=S,> 92 µM,> 92 µM,> 92 µM,> 92 µM,> 92 µM,> 92 µM,inactive,inactive,inactive,inactive,inactive,inactive,inactive,–,–,–,–
O=C/C=C/c1ccccc1,> 92 µM,–,–,> 92 µM,> 92 µM,> 92 µM,inactive,12.6 µM (active),inactive,inactive,inactive,inactive,inactive,–,–,–,–
[Cl-].[Cl-].[Hg+2],29.4 µM (active),25.3 µM (active),19.4 µM (active),–,33.4 µM (active),16 µM (active),31.6 µM (active),15.8 µM (active),10 µM (active),20 µM (active),158 nM (active),316 nM (active),–,–,–,–,–
c1ccc2c(c1)[I+]c1ccccc1-2,–,–,–,–,–,–,–,–,–,–,–,–,inactive,126 nM (active) and 20 nM (active),-17.4,> 46,> 46
CCCCCl,> 92 µM,> 92 µM,> 92 µM,> 92 µM,> 92 µM,> 92 µM,inactive,inactive,inactive,inactive,inactive,inactive,–,–,–,–,–
O=Cc1ccco1,> 92 µM,> 92 µM,> 92 µM,> 92 µM,> 92 µM,> 92 µM,inactive,inactive,inactive,inactive,inactive,inactive,–,–,–,–,–
O=C1C2CC=CCC2C(=O)N1SC(Cl)(Cl)Cl (stereo not given),54.5 µM (active) and 21.4 µM (active),4.24 µM (active) and 4.76 µM (active),26.5 µM (active) and 26.9 µM (active),40.6 µM (active) and 37.9 µM (active),24.9 µM (active) and 14.7 µM (active),27.7 µM (active) and 13.2 µM (active),20 µM (active) and 10 µM (active),5.01 µM (active) and 2 µM (active),50.1 µM (active) and 25.1 µM (active),7.94 µM (active) and 6.31 µM (active),2 µM (active) and 1 µM (active),3.98 µM (active) and 3.16 µM (active),inactive,–,–,–,–
CCCCCCCCOC(=O)c1ccccc1C(=O)OCCCCCCCC,> 92 µM,–,> 92 µM,> 92 µM,> 92 µM,> 92 µM,inactive,inactive,inactive,inactive,inactive,inactive,–,–,–,–,–
ClC(Cl)(Cl)Cl,> 92 µM,> 92 µM,> 92 µM,> 92 µM,> 92 µM,> 92 µM,inactive,inactive,inactive,inactive,inactive,inactive,–,–,–,–,–
